PMC7862700, “An all-to-all approach to the identification of sequence-specific readers for epigenetic DNA modifications on cytosine”

Experiments:
Assay in all cases: DAPPL (digital affinity profiling via proximity ligation, sequencing); 10 mM Tris-HCl pH 7.5, 50 mM NaCl, 1 mM DTT, 4% glycerol, room temperature, 30 min; GST-TFs on glutathione beads, 16-mer random dsDNA library, 0.1% formaldehyde crosslink after washing; high values mean tight binding
[1] = target: T1, FLI1 (Homo sapiens, UniProt Q01543 1-452); details: protein: recombinant; tags: N-terminal GST; dsDNA, one strand shown
T1 sequence: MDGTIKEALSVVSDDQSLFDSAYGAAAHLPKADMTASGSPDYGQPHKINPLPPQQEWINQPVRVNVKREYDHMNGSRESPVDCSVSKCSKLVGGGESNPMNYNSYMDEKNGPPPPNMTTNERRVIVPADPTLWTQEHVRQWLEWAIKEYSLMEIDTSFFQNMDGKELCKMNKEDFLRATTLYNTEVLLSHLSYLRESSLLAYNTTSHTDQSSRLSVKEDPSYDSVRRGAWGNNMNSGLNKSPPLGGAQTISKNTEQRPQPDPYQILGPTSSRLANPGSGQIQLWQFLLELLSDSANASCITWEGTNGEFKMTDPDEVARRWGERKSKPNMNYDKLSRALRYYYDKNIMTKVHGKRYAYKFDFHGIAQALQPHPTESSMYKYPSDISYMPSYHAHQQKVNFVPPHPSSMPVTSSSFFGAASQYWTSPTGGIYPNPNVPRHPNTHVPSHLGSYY
Procedure, shortened: (§1)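 Beads coated with glutathione captured GST-fused human transcription factors that had been expressed in yeast, and the factors were then given DNA barcodes and pooled with a tag-only sample. The pools were incubated with 200 nmole of a random double-stranded 16-mer DNA library in Tris/NaCl/DTT/glycerol buffer for 30 min at room temperature, washed, crosslinked with 0.1% formaldehyde and proximity-ligated with BsaI/T4 ligase at 37 °C for 1 h. PCR amplification and Illumina NextSeq500 sequencing came last. Binding signal is each hexamer's read frequency for a factor divided by its frequency for the tag-only sample.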

[2] = target: T2, ELK1 (Homo sapiens, UniProt P19419 1-428); details: protein: recombinant; tags: N-terminal GST; dsDNA, one strand shown
T2 sequence: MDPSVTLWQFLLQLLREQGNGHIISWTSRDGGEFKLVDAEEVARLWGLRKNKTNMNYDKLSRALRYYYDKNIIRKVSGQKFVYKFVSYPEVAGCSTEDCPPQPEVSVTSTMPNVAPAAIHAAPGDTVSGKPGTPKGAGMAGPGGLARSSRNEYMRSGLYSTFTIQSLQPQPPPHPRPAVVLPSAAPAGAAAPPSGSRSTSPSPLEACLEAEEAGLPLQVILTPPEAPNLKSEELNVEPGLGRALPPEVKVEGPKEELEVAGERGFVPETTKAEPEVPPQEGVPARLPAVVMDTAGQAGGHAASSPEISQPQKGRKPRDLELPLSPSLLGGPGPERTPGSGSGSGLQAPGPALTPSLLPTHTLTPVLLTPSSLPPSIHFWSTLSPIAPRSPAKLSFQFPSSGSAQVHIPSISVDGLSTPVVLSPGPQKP
Procedure, shortened: as §1

[3] = target: T3, GABPA (Homo sapiens, UniProt Q06546 1-454); details: protein: recombinant; tags: N-terminal GST; dsDNA, one strand shown
T3 sequence: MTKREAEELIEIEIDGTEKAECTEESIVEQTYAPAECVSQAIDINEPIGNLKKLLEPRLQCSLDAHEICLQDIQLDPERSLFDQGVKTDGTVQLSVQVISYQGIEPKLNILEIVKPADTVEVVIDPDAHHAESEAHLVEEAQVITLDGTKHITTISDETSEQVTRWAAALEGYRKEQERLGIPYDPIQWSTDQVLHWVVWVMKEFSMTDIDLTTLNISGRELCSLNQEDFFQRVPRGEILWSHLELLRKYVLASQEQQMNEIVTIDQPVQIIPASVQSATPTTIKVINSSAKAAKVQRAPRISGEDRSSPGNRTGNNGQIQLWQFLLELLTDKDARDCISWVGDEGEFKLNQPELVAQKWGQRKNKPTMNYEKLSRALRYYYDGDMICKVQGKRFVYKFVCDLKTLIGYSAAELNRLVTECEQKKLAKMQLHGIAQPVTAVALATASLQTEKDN
Procedure, shortened: as §1

[4] = target: T4, ERG (Homo sapiens, UniProt P11308 1-479); details: protein: recombinant; tags: N-terminal GST; dsDNA, one strand shown
T4 sequence: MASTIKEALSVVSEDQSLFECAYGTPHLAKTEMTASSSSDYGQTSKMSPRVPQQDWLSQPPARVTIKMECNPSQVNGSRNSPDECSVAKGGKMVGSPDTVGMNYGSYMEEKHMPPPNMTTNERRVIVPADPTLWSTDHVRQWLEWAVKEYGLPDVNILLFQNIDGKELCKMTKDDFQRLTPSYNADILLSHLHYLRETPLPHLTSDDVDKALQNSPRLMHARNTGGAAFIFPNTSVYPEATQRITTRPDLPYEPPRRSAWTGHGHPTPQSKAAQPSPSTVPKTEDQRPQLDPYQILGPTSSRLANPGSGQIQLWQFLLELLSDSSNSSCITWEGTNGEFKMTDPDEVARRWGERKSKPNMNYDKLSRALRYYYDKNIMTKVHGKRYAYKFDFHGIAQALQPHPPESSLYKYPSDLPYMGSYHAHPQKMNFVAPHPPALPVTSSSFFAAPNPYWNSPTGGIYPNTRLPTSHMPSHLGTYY
Procedure, shortened: as §1

[5] = target: ELF1 (Homo sapiens, UniProt P32519 1-619); details: protein: recombinant; tags: N-terminal GST; dsDNA, one strand shown
Chain of ELF1 (P32519 whole entry): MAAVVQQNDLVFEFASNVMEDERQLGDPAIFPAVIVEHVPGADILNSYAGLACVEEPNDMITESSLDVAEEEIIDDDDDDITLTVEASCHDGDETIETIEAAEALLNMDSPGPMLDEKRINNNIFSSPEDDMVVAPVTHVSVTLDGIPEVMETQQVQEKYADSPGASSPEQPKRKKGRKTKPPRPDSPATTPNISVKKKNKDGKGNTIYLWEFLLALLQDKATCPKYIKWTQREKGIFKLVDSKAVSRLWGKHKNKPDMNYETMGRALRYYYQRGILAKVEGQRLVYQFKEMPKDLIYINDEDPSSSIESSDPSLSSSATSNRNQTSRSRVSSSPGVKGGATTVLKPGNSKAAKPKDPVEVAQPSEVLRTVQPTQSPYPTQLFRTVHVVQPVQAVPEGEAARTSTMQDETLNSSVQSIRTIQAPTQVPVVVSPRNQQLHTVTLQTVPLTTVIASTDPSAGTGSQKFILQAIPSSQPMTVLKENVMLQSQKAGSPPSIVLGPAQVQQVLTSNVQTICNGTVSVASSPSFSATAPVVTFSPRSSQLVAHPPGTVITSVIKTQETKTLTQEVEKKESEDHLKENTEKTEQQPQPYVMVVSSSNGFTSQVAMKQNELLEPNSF
Procedure, shortened: as §1

[6] = target: T5, EHF (Homo sapiens, UniProt Q9NZC4 1-300); details: protein: recombinant; tags: N-terminal GST; dsDNA, one strand shown
T5 sequence: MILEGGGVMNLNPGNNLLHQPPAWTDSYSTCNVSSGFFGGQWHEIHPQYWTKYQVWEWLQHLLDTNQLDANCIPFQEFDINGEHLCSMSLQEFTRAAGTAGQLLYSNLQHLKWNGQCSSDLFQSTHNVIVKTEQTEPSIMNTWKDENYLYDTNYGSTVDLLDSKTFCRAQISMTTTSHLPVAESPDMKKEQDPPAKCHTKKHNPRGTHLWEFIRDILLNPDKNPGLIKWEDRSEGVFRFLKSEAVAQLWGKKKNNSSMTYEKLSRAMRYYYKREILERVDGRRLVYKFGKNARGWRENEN
Procedure, shortened: as §1

[7] = target: SPI1 (Homo sapiens, UniProt P17947 1-270); details: protein: recombinant; tags: N-terminal GST; dsDNA, one strand shown
Procedure, shortened: as §1

[8] = target: SPIB (Homo sapiens, UniProt Q01892 1-262); details: protein: recombinant; tags: N-terminal GST; dsDNA, one strand shown
Chain of SPIB (Q01892 whole entry): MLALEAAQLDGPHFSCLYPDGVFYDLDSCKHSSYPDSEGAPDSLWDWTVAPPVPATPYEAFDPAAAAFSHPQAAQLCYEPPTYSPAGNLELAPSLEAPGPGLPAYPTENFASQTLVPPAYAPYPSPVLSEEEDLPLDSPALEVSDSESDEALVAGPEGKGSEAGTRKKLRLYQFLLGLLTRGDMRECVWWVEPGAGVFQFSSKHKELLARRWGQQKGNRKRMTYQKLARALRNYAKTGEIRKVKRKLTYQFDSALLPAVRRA
Procedure, shortened: as §1

[9] = target: T6, ELK3 (Homo sapiens, UniProt P41970 1-407); details: protein: recombinant; tags: N-terminal GST; dsDNA, one strand shown
T6 sequence: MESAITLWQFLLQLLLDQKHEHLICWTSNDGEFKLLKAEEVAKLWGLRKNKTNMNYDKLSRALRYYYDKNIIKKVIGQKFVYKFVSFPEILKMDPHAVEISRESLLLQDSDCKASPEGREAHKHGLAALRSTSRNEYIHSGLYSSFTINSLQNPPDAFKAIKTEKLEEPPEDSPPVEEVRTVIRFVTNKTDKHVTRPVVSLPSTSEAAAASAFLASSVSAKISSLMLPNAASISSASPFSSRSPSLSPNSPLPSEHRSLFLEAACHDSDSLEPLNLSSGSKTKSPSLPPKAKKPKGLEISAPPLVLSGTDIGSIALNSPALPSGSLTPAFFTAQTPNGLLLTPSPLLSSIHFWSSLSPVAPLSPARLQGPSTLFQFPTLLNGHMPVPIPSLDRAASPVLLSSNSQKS
Procedure, shortened: as §1

[10] = target: T7, FEV (Homo sapiens, UniProt Q99581 1-238); details: protein: recombinant; tags: N-terminal GST; dsDNA, one strand shown
T7 sequence: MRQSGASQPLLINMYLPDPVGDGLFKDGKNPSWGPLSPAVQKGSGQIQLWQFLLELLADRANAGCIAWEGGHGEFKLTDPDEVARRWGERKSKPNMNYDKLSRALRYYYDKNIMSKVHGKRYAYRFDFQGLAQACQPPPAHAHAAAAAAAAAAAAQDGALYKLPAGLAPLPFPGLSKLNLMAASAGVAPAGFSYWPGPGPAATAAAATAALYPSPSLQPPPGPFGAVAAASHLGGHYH
Procedure, shortened: as §1

[11] = target: ETV5 (Homo sapiens, UniProt P41161 1-510); details: protein: recombinant; tags: N-terminal GST; dsDNA, one strand shown
Chain of ETV5 (P41161 whole entry): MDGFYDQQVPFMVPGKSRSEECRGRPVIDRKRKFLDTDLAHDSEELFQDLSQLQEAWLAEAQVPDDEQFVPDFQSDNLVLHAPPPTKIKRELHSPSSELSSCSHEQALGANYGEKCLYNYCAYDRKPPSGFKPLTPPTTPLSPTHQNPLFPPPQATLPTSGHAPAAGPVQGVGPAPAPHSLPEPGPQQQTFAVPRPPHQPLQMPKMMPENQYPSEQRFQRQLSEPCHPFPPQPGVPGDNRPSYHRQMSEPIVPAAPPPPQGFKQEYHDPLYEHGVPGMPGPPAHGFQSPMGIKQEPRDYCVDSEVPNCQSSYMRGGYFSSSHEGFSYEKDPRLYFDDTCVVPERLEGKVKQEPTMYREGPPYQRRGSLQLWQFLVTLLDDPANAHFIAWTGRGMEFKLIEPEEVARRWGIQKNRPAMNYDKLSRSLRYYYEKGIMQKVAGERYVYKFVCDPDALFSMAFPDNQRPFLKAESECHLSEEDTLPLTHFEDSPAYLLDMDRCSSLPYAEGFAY
Procedure, shortened: as §1

[12] = target: HSF1 (Homo sapiens, UniProt Q00613 1-529); details: protein: recombinant; tags: N-terminal GST; chain copies: 3; dsDNA, one strand shown
Chain of HSF1 (Q00613 whole entry): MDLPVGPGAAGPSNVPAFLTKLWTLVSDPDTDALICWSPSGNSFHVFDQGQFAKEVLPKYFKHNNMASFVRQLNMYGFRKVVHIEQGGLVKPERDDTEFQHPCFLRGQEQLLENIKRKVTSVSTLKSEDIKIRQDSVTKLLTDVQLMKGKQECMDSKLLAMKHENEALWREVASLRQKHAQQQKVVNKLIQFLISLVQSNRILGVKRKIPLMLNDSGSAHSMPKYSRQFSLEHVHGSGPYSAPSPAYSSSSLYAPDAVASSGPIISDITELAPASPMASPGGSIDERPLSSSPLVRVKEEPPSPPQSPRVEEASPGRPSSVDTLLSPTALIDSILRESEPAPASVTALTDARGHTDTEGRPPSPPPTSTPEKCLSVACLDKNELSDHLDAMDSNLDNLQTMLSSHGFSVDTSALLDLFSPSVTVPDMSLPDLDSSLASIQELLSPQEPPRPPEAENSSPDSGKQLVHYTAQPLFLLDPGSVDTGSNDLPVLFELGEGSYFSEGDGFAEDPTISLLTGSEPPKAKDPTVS
Procedure, shortened: as §1

[13] = target: T8, SPIC (Homo sapiens, UniProt Q8N5J4 1-248); details: protein: recombinant; tags: N-terminal GST; dsDNA, one strand shown
T8 sequence: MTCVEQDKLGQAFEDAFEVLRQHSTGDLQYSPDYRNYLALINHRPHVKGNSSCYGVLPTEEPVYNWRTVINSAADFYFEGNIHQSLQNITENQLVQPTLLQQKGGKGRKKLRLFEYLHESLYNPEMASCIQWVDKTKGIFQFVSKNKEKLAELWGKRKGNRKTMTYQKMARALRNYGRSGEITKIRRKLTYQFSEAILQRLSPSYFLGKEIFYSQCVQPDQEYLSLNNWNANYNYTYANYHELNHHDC
Procedure, shortened: as §1

[14] = target: ELF4 (Homo sapiens, UniProt Q99607 1-663); details: protein: recombinant; tags: N-terminal GST; dsDNA, one strand shown
Chain of ELF4 (Q99607 whole entry): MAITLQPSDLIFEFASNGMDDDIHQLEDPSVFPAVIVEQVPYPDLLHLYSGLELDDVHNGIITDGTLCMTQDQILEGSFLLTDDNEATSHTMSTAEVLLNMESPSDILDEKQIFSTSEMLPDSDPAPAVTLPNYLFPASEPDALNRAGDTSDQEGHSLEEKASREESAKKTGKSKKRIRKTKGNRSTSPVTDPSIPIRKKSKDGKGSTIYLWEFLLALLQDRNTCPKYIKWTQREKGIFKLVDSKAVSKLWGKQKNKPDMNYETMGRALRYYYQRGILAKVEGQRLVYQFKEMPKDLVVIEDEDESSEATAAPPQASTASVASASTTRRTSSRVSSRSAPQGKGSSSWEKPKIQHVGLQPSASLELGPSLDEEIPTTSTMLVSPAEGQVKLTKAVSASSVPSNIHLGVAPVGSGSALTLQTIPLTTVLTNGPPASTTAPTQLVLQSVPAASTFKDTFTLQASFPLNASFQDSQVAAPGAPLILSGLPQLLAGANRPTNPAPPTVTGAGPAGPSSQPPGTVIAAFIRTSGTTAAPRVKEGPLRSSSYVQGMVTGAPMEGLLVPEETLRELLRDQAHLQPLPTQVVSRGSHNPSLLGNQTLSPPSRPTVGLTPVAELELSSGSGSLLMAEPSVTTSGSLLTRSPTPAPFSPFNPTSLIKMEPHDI
Procedure, shortened: as §1

[15] = target: T9, ELK4 (Homo sapiens, UniProt P28324-2 1-405); details: protein: recombinant; tags: N-terminal GST; dsDNA, one strand shown
T9 sequence: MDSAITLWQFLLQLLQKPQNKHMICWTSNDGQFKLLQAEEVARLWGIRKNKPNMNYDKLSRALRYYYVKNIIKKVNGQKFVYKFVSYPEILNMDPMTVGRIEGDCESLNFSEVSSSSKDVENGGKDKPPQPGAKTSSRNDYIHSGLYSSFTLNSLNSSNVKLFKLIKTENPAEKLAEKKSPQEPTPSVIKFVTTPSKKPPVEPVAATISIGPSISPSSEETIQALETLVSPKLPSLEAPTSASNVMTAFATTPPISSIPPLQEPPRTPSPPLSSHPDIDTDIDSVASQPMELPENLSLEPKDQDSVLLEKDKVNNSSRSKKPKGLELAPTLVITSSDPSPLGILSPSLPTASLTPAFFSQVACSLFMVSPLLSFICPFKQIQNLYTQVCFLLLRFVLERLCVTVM
Procedure, shortened: as §1

[16] = target: T10, ETV2 (Homo sapiens, UniProt O00321 1-342); details: protein: recombinant; tags: N-terminal GST; dsDNA, one strand shown
T10 sequence: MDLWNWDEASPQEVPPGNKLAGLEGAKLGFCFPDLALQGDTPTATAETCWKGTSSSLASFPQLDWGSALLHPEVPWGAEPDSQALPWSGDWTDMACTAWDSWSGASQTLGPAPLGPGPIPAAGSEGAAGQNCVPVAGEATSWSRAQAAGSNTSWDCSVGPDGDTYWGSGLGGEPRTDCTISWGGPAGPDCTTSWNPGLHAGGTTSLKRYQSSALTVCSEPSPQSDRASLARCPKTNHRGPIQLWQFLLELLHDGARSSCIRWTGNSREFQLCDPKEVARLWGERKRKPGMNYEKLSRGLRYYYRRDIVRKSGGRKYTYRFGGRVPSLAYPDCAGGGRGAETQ
Procedure, shortened: as §1

[17] = target: T11, ELF3 (Homo sapiens, UniProt P78545 1-371); details: protein: recombinant; tags: N-terminal GST; dsDNA, one strand shown
T11 sequence: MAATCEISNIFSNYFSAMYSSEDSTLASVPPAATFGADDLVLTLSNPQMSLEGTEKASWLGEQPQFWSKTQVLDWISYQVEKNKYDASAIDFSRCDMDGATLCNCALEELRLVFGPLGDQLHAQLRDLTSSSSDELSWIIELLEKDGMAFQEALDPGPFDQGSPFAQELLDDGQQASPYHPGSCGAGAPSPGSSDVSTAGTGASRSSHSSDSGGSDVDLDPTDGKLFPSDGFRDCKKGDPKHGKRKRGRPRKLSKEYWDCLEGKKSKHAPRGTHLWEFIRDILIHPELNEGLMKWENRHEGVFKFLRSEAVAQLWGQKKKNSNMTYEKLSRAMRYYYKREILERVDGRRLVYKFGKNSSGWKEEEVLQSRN
Procedure, shortened: as §1

[18] = target: CRX (Homo sapiens, UniProt O43186 1-299); details: protein: recombinant; tags: N-terminal GST; dsDNA, one strand shown
Chain of CRX (O43186 whole entry): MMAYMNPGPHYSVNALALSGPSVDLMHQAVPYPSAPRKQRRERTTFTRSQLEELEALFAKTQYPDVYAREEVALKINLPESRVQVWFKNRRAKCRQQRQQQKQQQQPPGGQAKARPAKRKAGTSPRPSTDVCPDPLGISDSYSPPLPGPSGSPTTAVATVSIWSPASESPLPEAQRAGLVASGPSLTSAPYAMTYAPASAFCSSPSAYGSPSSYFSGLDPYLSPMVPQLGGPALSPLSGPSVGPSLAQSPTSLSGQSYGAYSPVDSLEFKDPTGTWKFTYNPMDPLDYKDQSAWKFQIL
Procedure, shortened: as §1

[19] = target: ETV1 (Homo sapiens, UniProt P50549 1-477); details: protein: recombinant; tags: N-terminal GST; dsDNA, one strand shown
Chain of ETV1 (P50549 whole entry): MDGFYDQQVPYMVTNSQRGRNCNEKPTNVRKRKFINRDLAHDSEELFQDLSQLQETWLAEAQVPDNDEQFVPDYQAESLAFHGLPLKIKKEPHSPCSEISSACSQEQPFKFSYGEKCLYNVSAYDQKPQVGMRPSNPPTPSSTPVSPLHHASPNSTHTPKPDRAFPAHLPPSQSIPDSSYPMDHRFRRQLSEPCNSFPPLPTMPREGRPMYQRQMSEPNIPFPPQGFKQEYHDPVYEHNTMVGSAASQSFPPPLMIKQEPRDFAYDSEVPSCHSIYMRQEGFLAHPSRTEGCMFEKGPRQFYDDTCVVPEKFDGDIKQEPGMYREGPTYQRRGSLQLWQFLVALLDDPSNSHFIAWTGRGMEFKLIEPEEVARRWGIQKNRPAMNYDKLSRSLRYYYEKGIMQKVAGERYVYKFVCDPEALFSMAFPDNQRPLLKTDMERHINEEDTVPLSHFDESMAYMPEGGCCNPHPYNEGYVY
Procedure, shortened: as §1

## CTGAAA
[1]
  binding signal: 1.16 fold enrichment (6-mer frequency, TF over GST control)
[2]
  binding signal: 1.14 fold enrichment (6-mer frequency, TF over GST control)
[3]
  binding signal: 1.1 fold enrichment (6-mer frequency, TF over GST control)
[4]
  binding signal: 1.04 fold enrichment (6-mer frequency, TF over GST control)
[5]
  binding signal: 1.19 fold enrichment (6-mer frequency, TF over GST control)
[6]
  binding signal: 1.09 fold enrichment (6-mer frequency, TF over GST control)
[7]
  binding signal: 1.19 fold enrichment (6-mer frequency, TF over GST control)
[8]
  binding signal: 1.24 fold enrichment (6-mer frequency, TF over GST control)
[9]
  binding signal: 1.03 fold enrichment (6-mer frequency, TF over GST control)
[10]
  binding signal: 1.25 fold enrichment (6-mer frequency, TF over GST control)
[11]
  binding signal: 1.22 fold enrichment (6-mer frequency, TF over GST control)
[12]
  binding signal: 1.16 fold enrichment (6-mer frequency, TF over GST control)
[13]
  binding signal: 1.35 fold enrichment (6-mer frequency, TF over GST control)
[14]
  binding signal: 1.13 fold enrichment (6-mer frequency, TF over GST control)
[15]
  binding signal: 1.19 fold enrichment (6-mer frequency, TF over GST control)
[16]
  binding signal: 1.15 fold enrichment (6-mer frequency, TF over GST control)
[17]
  binding signal: 1.28 fold enrichment (6-mer frequency, TF over GST control)
[18]
  binding signal: 1 fold enrichment (6-mer frequency, TF over GST control)
[19]
  binding signal: 1.1 fold enrichment (6-mer frequency, TF over GST control)
